Test results as given in PubChem BioAssay (NCATS).
Activity calls are given as the source filed them. Calls come from the whole dose curve; as a rule, active = well fitted curve in the direction sought with a large enough effect; inconclusive = small, poorly fitted or top-dose-only effect, or another doubt; inactive = no such curve, though single readings can be large or run the other way.

target: Galactokinase (Homo sapiens) (UniProt P51570); test: qHTS Validation Assay for Inhibitors of Human Galactokinase (GALK) (AID 493189); conditions: purified human GALK enzyme activity, qHTS 7-point titration; series mostly up to 57.5 µM
Procedure, shortened: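 Enzyme activity is inferred from ATP consumption: human GALK phosphorylates galactose (100 uM) using 35 uM ATP for 1 h at room temperature, and luciferase-based Kinase-Glo Plus reports unconsumed ATP.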

Galactokinase (Homo sapiens), sequence (P51570 whole entry, looked up): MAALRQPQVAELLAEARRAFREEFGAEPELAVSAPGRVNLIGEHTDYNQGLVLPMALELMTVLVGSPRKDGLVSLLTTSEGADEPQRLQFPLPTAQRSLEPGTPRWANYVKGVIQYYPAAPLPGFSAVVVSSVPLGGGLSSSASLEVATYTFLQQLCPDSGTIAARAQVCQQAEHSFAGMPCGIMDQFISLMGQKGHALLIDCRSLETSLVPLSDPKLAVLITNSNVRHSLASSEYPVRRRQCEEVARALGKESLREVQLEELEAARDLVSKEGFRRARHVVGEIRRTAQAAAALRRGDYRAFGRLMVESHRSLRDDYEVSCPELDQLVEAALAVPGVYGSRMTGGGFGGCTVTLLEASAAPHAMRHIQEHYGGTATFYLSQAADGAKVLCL

**Q.** With `O=C1NC(=O)C(c2ccccc2)(c2ccccc2)N1` as the compound, how does the outcome read?
**A.** inactive

**Q.** Which outcome does the source give for `COc1ccccc1N1CCN(CCCNc2cc(=O)n(C)c(=O)n2C)CC1` here?
**A.** inactive

**Q.** Which outcome does the source give for `COC(=O)[C@@H]1[C@H]2C[C@H]3c4[nH]c5ccccc5c4CCN3C[C@@H]2CC[C@@H]1O` here?
**A.** inactive

**Q.** Which outcome does the source give for `CCN(CC)CCNC(=O)c1ccc(N)cc1` here?
**A.** inactive

**Q.** With `CC(=O)CCCCn1c(=O)c2c(ncn2C)n(C)c1=O` as the compound, how does the outcome read?
**A.** inactive

**Q.** Which outcome does the source give for `CC(=O)c1ccc(S(=O)(=O)NC(=O)NC2CCCCC2)cc1` here?
**A.** inactive

**Q.** How did the outcome turn out when `CCN(CC)C(=O)c1ccc(O)c(OC)c1` was run?
**A.** inactive

**Q.** `O=C(O)CCc1nc(-c2ccccc2)c(-c2ccccc2)o1` was tested. Which outcome did it give?
**A.** inactive

**Q.** How did the outcome turn out when `CCN(CC)CCOC(=O)c1ccc(N)cc1` was run?
**A.** inactive

**Q.** `CN(C)CCC(c1ccccc1)c1ccccn1` (stereo not drawn) was tested. Which outcome did it give?
**A.** inactive

**Q.** `CC(C)NCC(O)COc1cccc2[nH]ccc12` (stereo not drawn) was tested. Which outcome did it give?
**A.** inactive

**Q.** `CCN1CCC[C@H]1CNC(=O)c1cc(S(N)(=O)=O)ccc1OC` was tested. Which outcome did it give?
**A.** inactive

**Q.** With `C[N+](C)(C)CCCCCC[N+](C)(C)C` as the compound, how does the outcome read?
**A.** inactive

**Q.** With `CCCNC(=O)NS(=O)(=O)c1ccc(Cl)cc1` as the compound, how does the outcome read?
**A.** inactive

**Q.** With `O=C1NCC2(CCN(CCc3ccccc3)CC2)O1` as the compound, how does the outcome read?
**A.** inactive

**Q.** How did the outcome turn out when `NCCS` was run?
**A.** inactive

**Q.** Which outcome does the source give for `NC(N)=Nc1nc(CSCC/C(N)=N/S(N)(=O)=O)cs1` here?
**A.** inactive

**Q.** For `Clc1ccc(Cn2c(CN3CCCC3)nc3ccccc32)cc1`, which outcome is on record?
**A.** inactive
